# Tests used:
# Format in all cases: functional
# Plasmodium falciparum [1] = assay: GSK_TCMDC: Inhibition of Plasmodium falciparum 3D7 in whole red blood cells, using parasite LDH activity as an index of growth. Test compounds present at 2uM
# Plasmodium falciparum [2] = assay: GSK_TCMDC: Inhibition of Plasmodium falciparum Dd2 in whole red blood cells, using parasite LDH activity as an index of growth. Test compounds present at 2uM
# HepG2 = assay: GSK_TCMDC: Percent inhibition of human HepG2 cell line. Test compounds present at 10uM.
SMILES,Inhibition (Plasmodium falciparum [1]) [%],Inhibition (Plasmodium falciparum [2]) [%],Inhibition (HepG2) [%]
CC1CCCN(Cc2c(O)ccc3c(O)c(-c4nc5ccccc5s4)c(=N)oc23)C1 (configuration not stated),100,99,20
COc1cc(OC)c(NC(=O)C2c3ccccc3C(=O)N(C)C2c2cccs2)cc1Cl (configuration not stated),99,52,4
CCOC(=O)c1ccc(OCCOc2ccccc2)cc1,99,0,63
CCCCCCCN1CC[C@@H](CCCc2ccnc3ccc(OC)cc23)[C@@H](CCN)C1.O=C(O)C(=O)O,100,11,50
OCCN1CCN(C(=S)Nc2ccccc2)CC1,97,7,6
CNC(=O)c1ccccc1Nc1nc(Nc2ccc(CCN3CCN(C)CC3)cc2)ncc1Cl.Cl,97,98,76
CN(C)c1ccc(C2c3[nH]cnc3CCN2C(=O)Nc2cccc([N+](=O)[O-])c2)cc1 (configuration not stated),98,15,0
Cc1cc(Nc2ncc3c(n2)N(C2CCC2)CC3)ccc1N1CCN(C)CC1.Cl,100,100,27
COc1cc(F)c2ncc(Cl)c(C(O)CN3CCC(NC(=O)c4ccc5c(c4)NC(=O)CS5)CC3)c2c1.Cl (configuration not stated),98,68,15
Cl.OCCNc1nc(Nc2ccc(F)cc2)nc2ccccc12,94,73,10
Cc1cc(NCCC(=O)NCCOc2ccccc2)nc(NCc2ccccc2C)n1.O=C(O)C(F)(F)F,92,29,17
Cc1ccccc1C1CCN(C2CCC(NC(=O)c3ccc(-c4ccccc4F)o3)CC2)CC1 (configuration not stated),99,66,42
Cc1cc2c(cc1Cl)N(C(=O)Nc1cc(F)cc(-c3cncnc3)c1)CC2,96,59,0
COc1ccc(CNC(=O)c2cnc3c(O)cccc3c2Nc2cccc(NC(=O)c3ccc(F)cc3)c2)cc1.O=C(O)C(F)(F)F,91,65,50
CCN(CC)CCN(Cc1ccc(-c2ccc(C(F)(F)F)cc2)cc1)C(=O)Cn1c(CCC2CCCCC2)nc(=O)c2ccccc21.O=C(O)C(O)C(O)C(=O)O,87,25,32
CCCCCCOc1ccccc1C(=O)NCCOc1ccc(Cl)cc1,84,37,16
CCCN1CCN(CCCNC(=O)c2cc3c(Cl)nc4ccc(C)cc4c3s2)CC1,97,27,18
Cc1ccc(C(=O)Nc2cccc(-c3ccc(N4CCN(C)CC4)nn3)c2)cc1[N+](=O)[O-],99,40,32
CC(C)C[C@@H](/C=N/NC(N)=O)NC(=O)[C@H](CC(C)C)NC(=O)[C@H](CC(C)C)NC(=O)OCc1ccccc1,100,99,41
